Screening results deposited in PubChem BioAssay by National Center for Advancing Translational Sciences (NCATS).
Hits are enriched below; roughly 1.8% of the tested compounds scored in any of these assays.
TrxR1 substrate = substrates of rat thioredoxin reductase 1; purified TrxR1 substrate turnover, NADPH consumption readout; hit rate 0.01% among 390,000; Potency, µM (series often up to 114 µM), without a hit: top-dose activity change, negative = substrate turnover; O89049; further: on the % scale 0 is the no-effect control and ±100 the full control effect; nearly all actives have a fitted effect of over 50% in size
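Rat TrxR1, dispensed at 90 nM, was prereduced with 400 uM NADPH (final) for 5 min at ~22 deg C, then incubated with compound 15 min before 400 uM selenite. A first-read NADPH fluorescence drop versus no-compound background flagged substrates.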
VDR inh = vitamin D3 receptor (human) inhibition. P11473. VDR-SRC2-3 peptide fluorescence polarization, 2 h. Potency, µM, for inactives: max response, negative = inhibition, hits mostly inhibitors. hit rate 0.93% among 400,000; further: on the % scale 0 is the no-effect control and ±100 the full control effect
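After 23 nl compound addition and a short centrifugation, plates sat for 2 hours at ambient temperature; polarization of fluorescence then indicated loss of VDR binding to peptide SRC2-3.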
Vif-A3F inh = blocks the Vif interaction with APOBEC3F | HeLa A3F-eYFP + Vif (tagged APOBEC3F with the HIV-1 protein that degrades it), YFP fluorescence increase | Potency, µM (titrated, usually from 46.1 µM), for inactives: at the highest dose activity, negative = active | hit rate 0.2% among 390,000; further: % of control where 0% means no effect; nearly all actives have a fitted effect of over 65% in size
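HeLa cells stably expressing A3F-eYFP plus Vif, plated and incubated overnight at 37 deg C, then exposed to compounds overnight at 37 deg C. Blocked degradation read as raised yellow fluorescence (Ex 488/Em 500-530).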
Vif-A3G inh = blocks the Vif interaction with human APOBEC3G. Potency, µM (doses to about 46.1 µM), for inactives: top-dose activity, negative = active, actives largely listed as inhibitors. Q9HC16. hit rate 0.076% among 410,000. AID 602310. HeLa A3G-eYFP + Vif (tagged APOBEC3G with the HIV-1 protein that degrades it), YFP fluorescence, overnight; further: on the % scale 0 is the no-effect control and ±100 the full control effect; nearly all actives have a fitted effect of over 60% in size
Target sequence (Q9HC16 whole entry, looked up): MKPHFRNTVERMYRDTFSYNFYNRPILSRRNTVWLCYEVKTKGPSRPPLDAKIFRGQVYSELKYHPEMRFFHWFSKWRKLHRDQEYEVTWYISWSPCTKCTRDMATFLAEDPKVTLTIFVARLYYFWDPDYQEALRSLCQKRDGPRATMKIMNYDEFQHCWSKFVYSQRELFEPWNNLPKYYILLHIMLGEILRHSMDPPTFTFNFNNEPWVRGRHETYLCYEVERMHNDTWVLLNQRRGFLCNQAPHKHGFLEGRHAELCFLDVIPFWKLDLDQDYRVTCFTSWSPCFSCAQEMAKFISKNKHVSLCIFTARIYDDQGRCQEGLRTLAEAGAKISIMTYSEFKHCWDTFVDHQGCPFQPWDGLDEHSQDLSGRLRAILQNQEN
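HeLa cells stably expressing Vif and C-terminally eYFP-tagged A3G, seeded overnight at 37 deg C, then exposed to compound by pintool overnight at 37 deg C. Rise in yellow fluorescence (Ex 488/Em 500-530, Acumen) marks blocked Vif-driven A3G degradation.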
TrxR1 inh = blocks rat thioredoxin reductase 1; hit rate 1% among 390,000; AID 588453; recombinant rTrxR1, NADPH fluorescence consumption, selenite substrate; Potency, µM (series often up to 114 µM), for the others: at the highest dose activity change, negative = inhibition, hits mostly inhibitors; further: on the % scale 0 is the no-effect control and ±100 the full control effect; nearly all actives have a fitted effect of over 65% in size
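Rat TrxR1 (90 nM in the dispensed reagent) was pre-reduced with 400 uM NADPH for 5 min at room temperature, then incubated with compound for 15 min. After 400 uM selenite was added, NADPH fluorescence (Ex 340/Em 450 nm) was followed for 8 min.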
* marks the source's active call; other numbers are inactive results; [ ] = another dose, or the depositor's remark. The call rests on the fitted dose curve; in most records, active means well fitted curve in the direction sought with a large enough effect; inconclusive means small, poorly fitted or top-dose-only effect, or another doubt; inactive means no such curve, though single readings can be large; an effect the other way counts as inactive or inconclusive. Potency means the concentration at half of the fitted maximal effect.

`NS(=O)(=O)c1ccc(S(=O)(=O)N2CCN(c3nc(-c4cccs4)nc4ccccc34)CC2)cc1` gave TrxR1 substrate 3.0%, VDR inh inconclusive, Vif-A3G inh -5.8% and TrxR1 inh 6.1%.
`COc1ccc(Nc2oc(-c3ccc(COc4ccccc4C)o3)nc2C#N)cc1` gave TrxR1 substrate 3.1%, VDR inh 20.5%, Vif-A3F inh 0.8%, Vif-A3G inh -1.9% and TrxR1 inh 1.4%.
For Cc1cc2ccccn2c1C(=O)c1ccc([N+](=O)[O-])cc1[N+](=O)[O-] the results were TrxR1 substrate -0.7%[57.1 µM], VDR inh -1.1%, Vif-A3F inh 1.5%, Vif-A3G inh -3.0% and TrxR1 inh 3.16µM*.
Screening COc1ccc(N2C(=O)C(Cl)=C(N3CCOCC3)C2=O)cc1 returned TrxR1 substrate 0.4%, VDR inh 28.2µM*, Vif-A3F inh -8.4%, Vif-A3G inh 3.8% and TrxR1 inh 12.2%.
Screening CC(C)C(=O)N(c1ccc2oc(=O)sc2c1)S(=O)(=O)c1ccccc1 returned TrxR1 substrate 3.9%, VDR inh 79.4µM*, Vif-A3F inh -0.7%, Vif-A3G inh -0.1% and TrxR1 inh 14.9%.
`Cc1ccc(/C=C/C(=O)Nc2ccncc2)o1` gave TrxR1 substrate -16.9%, VDR inh -2.4%, Vif-A3F inh -5.4%, Vif-A3G inh -0.4% and TrxR1 inh 79.4µM*.
`COc1ccc(N2CCN(C(c3ccccc3)c3nnnn3C(C)C)CC2)cc1` (centres undefined) gave TrxR1 substrate 3.6%, VDR inh -9.6%, Vif-A3G inh -0.2% and TrxR1 inh 11.8%.
O=c1c2cc(N3CCOCC3)ccc2[nH]c(=S)n1Cc1ccco1 was read as TrxR1 substrate 4.3%[57.1 µM], VDR inh 79.4µM*, Vif-A3F inh 0.5%, Vif-A3G inh -5.2% and TrxR1 inh 10µM*.
For O=C1CN(/N=C\c2ccc([N+](=O)[O-])o2)C(=O)N1 the results were VDR inh -7.5%.
Screening Cc1ccc(C(=O)OC(C)C(=O)NC2CCCCC2)cc1S(=O)(=O)N1CCCCC1 (centres undefined) returned TrxR1 substrate 2.2%, VDR inh -11.8%, Vif-A3F inh -6.6%, Vif-A3G inh -7.5% and TrxR1 inh 18.7%.
`Cc1sc2nc(SCc3ccc(C(=O)O)cc3)n(Cc3ccco3)c(=O)c2c1C` gave TrxR1 substrate -2.1%, VDR inh 89.1µM*, Vif-A3F inh 2.5%, Vif-A3G inh 3.5% and TrxR1 inh 28.5%[0.0914 µM].
CC1(C)CC(=O)C(C(c2cc([N+](=O)[O-])ccc2Cl)C2C(=O)CC(C)(C)CC2=O)C(=O)C1 was read as TrxR1 substrate 7.5%, VDR inh -13.6%, Vif-A3F inh -0.6%, Vif-A3G inh inconclusive and TrxR1 inh inconclusive.
Nc1ccc(O)c2c1C(=O)c1ccccc1C2=O was read as TrxR1 substrate -3.5%, VDR inh inconclusive, Vif-A3F inh -1.9%, Vif-A3G inh 3.4% and TrxR1 inh -2.9%.
`CC1=CC(C)(C)Nc2ccc(OC(=O)CN3C(=O)c4cccc5cccc(c45)C3=O)cc21` gave TrxR1 substrate 8.5%, VDR inh inconclusive, Vif-A3F inh inconclusive, Vif-A3G inh inconclusive and TrxR1 inh 8.91µM*.
Screening COc1ccccc1C(CCN(Cc1cccs1)C(C)=O)c1ccco1 (centres undefined) returned TrxR1 substrate -1.5%, VDR inh inconclusive, Vif-A3F inh 0.0%, Vif-A3G inh 0.1% and TrxR1 inh 44.7µM*.
For Cn1c(N)c(-c2ccccc2)c2ccc([N+](=O)[O-])cc2c1=O the results were TrxR1 substrate -3.1%, VDR inh -5.3%, Vif-A3F inh inconclusive, Vif-A3G inh 8.91µM* and TrxR1 inh 0.8%.
Screening Nc1ncnc2c1nc(Sc1ccc(Cl)cc1)n2[C@H]1OC2COP(=O)(O)O[C@@H]2C1O (some centres undefined) returned TrxR1 substrate -3.3%[57.1 µM], VDR inh -1.0% and TrxR1 inh -12.1%[57.1 µM].
Cc1ccc(NC(=S)NNC(=S)Nc2cccc(C(F)(F)F)c2)cc1 was read as TrxR1 substrate -14.0%, VDR inh 28.2µM*, Vif-A3F inh -4.2%, Vif-A3G inh -7.6% and TrxR1 inh -21.0%.
Cc1ccc(/C=C/C(=O)N2CCN(S(=O)(=O)c3ccc(C)c(C)c3)CC2)o1 was read as TrxR1 substrate -2.7%, VDR inh inconclusive, Vif-A3F inh -20.5%, Vif-A3G inh -7.0% and TrxR1 inh 17.8µM*.
`COc1ccc(SCC(CC(C)C)N2CCN(CCc3ccccc3)CCC2=O)cc1` (centres undefined) gave TrxR1 substrate -3.5%, VDR inh -0.2%, Vif-A3G inh 3.2% and TrxR1 inh 3.8%.
For ClCC1NCC(c2ccccc2Cl)c2c1[nH]c1ccccc21 (centres undefined) the results were TrxR1 substrate 2.3%, VDR inh -0.8%, Vif-A3F inh 22.4µM*, Vif-A3G inh inconclusive and TrxR1 inh 0.4%.
Screening COc1cccc2c1C(=O)/C(=C\c1ccc(N(C)C)cc1)C2 returned TrxR1 substrate -3.8%, Vif-A3G inh inconclusive and TrxR1 inh 7.2%.
CCC1CCCCN1CCCNC(=O)c1[nH]c2ccccc2c1Sc1ccc(Cl)cc1 (centres undefined) was read as TrxR1 substrate 7.3%, VDR inh 10.8%, Vif-A3F inh 3.4%, Vif-A3G inh inconclusive and TrxR1 inh 4.3%.
Cc1cc(C)c2nc(NNC(=O)c3cc(=O)c4ccccc4o3)sc2c1 was read as TrxR1 substrate -4.7%, VDR inh 39.8µM*, Vif-A3F inh inconclusive, Vif-A3G inh -13.0% and TrxR1 inh 2.1%.
For C=CCNc1nc(NC2CCN(C)CC2)c2cc(OC)c(OC)cc2n1 the results were TrxR1 substrate 28.0%, Vif-A3G inh -0.4% and TrxR1 inh -0.5%.
Screening CSc1oc(-c2ccc(F)cc2)nc1S(=O)(=O)c1ccc(F)cc1 returned TrxR1 substrate 3.1%[57.1 µM], VDR inh -1.1%, Vif-A3F inh -3.3%, Vif-A3G inh -0.2% and TrxR1 inh 21.0%[57.1 µM].
CN(C)N=Nc1ccc(/C=C2\C=Cc3ccccc32)cc1 was read as TrxR1 substrate -0.4%, Vif-A3G inh -1.9% and TrxR1 inh -2.0%.
For CC(C)(C)OC(=O)NCCCCC1=CC2=CC(=O)C(C)(OC(=O)C3CCCC3)C(=O)C2=CO1 (centres undefined) the results were VDR inh 8.4%.
Cc1ccc(N2C(=O)CC(Sc3cccs3)C2=O)cc1 (centres undefined) was read as TrxR1 substrate -5.6%, VDR inh -17.8%, Vif-A3F inh 4.1%, Vif-A3G inh 0.1% and TrxR1 inh 79.4µM*.
For C(=N\Nc1ccc2nncn2n1)/c1ccco1 the results were TrxR1 substrate -2.1%[57.1 µM], VDR inh -6.1%, Vif-A3F inh 0.5%, Vif-A3G inh 0.3% and TrxR1 inh -17.0%[57.1 µM].
